A short description of assay [1]: ATG_M_06_TRANS: Attagene TRANS-FACTORIAL HepG2 Assay for M06 Transcription Factor (Internal Marker) (AID 2282983; active = hit-call score of the fitted dose curve at least 0.9, where 1 is the maximum;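 note: reporter transcript level by RT-PCR then capillary electrophoresis fluorescence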). As to conditions: HepG2 Attagene TRANS M06 internal marker reporter. An outline of the steps:
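mRNA levels of a reporter transcript, quantified as FAM fluorescence on capillary electrophoresis, served as readout. HepG2 cells expressing exogenous GAL4-chimera reporter constructs were exposed for 24 h. Gain of signal over DMSO was evaluated.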

Assay [2] can be described thus: ATG_M_32_TRANS: Attagene TRANS-FACTORIAL HepG2 Assay for M32 Transcription Factor (Internal Marker) (AID 2282984; active = hit-call score of the fitted dose curve at least 0.9, where 1 is the maximum;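 note: transcript level of a background control reporter unit measured by RT-PCR and capillary electrophoresis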). The following applies: HepG2 Attagene TRANS M32 internal marker reporter. An outline of the steps: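 Fluorescence-detected mRNA induction, HepG2 liver cells, 24 h after dosing. Multiple GAL4-UAS reporter units introduced by transient transfection; background-control endpoint analysed for gain of signal against DMSO.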

Assay [3] has as its target Nuclear receptor subfamily 4 group A member 2 (Homo sapiens) (UniProt P43354). Briefly: ATG_NURR1_TRANS: Attagene TRANS-FACTORIAL HepG2 Assay for human Nuclear Receptor Related Protein 1 (NURR1) (AID 2282985; active = hit-call score of the fitted dose curve at least 0.9, where 1 is the maximum). As to conditions: HepG2 Attagene TRANS reporter, mRNA readout. An outline of the steps: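 Chimeric NR-Gal4 proteins were expressed in human HepG2 cells bearing GAL4-UAS reporter units, and induced reporter mRNA was quantified 24 h post-dosing by RT-PCR and capillary electrophoresis.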

For assay [4], the target named is Transcriptional activator Myb (Homo sapiens) (UniProt P10242). Nature of the assay: ATG_Myb_CIS: Attagene CIS-FACTORIAL HepG2 Assay for human Myeloblastosis (Myb) Proto-Oncogene Transcription Factor (AID 2282986). As to conditions: HepG2 Attagene CIS-FACTORIAL Myb reporter transcription; actives raise or lower the signal. An outline of the steps: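 HepG2 cells were transiently transfected with cis-regulated multiple reporter transcription units reflecting endogenous Myb activity, then exposed to compound for 24 hours. Reporter mRNA was measured by RT-PCR with capillary electrophoresis; bidirectional fitting versus DMSO baseline.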
Chain of Transcriptional activator Myb (Homo sapiens) (P10242 whole entry, looked up): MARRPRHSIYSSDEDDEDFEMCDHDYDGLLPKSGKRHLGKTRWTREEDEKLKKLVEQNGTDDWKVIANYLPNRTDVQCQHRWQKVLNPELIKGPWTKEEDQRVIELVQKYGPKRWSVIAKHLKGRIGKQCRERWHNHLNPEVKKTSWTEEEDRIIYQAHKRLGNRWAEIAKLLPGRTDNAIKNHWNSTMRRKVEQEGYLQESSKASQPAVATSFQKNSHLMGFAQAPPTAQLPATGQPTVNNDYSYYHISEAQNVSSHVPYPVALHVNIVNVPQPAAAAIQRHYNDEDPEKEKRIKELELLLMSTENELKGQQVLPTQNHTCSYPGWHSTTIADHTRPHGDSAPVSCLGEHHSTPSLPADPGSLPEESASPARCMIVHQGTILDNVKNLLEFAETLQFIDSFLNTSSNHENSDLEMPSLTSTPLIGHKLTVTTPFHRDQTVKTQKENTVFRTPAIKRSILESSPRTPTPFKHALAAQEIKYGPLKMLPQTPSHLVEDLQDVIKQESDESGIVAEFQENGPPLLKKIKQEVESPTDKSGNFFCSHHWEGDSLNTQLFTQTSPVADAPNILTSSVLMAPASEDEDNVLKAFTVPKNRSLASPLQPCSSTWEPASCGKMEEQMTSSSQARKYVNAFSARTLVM

The target in assay [5] is Nuclear respiratory factor 1 (Homo sapiens) (UniProt Q16656). Nature of the assay: ATG_NRF1_CIS: Attagene CIS-FACTORIAL HepG2 Assay for human Nuclear Respiratory Factor 1 (NRF1) Orphan Gene (AID 2282987). The following applies: HepG2 NRF1 cis-element reporter, Attagene multiplex; actives raise or lower the signal. An outline of the steps:
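HepG2 cells transiently transfected with multiple reporter transcription units under cis-regulatory promoter control, so endogenous transcription-factor activity is read. After 24 h compound exposure, reporter mRNA quantified by RT-PCR, fluorescent labelling, HpaI digestion and capillary electrophoresis; bidirectional fitting versus DMSO.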

Assay [6] can be described thus: ATG_NFI_CIS: Attagene CIS-FACTORIAL HepG2 Assay for human Nuclear Factor I (NFI) (AID 2282989). As to conditions: HepG2 cis-regulatory reporter, NFI response element transcription; actives raise or lower the signal. An outline of the steps: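 After transient transfection of HepG2 with cis-promoter reporter constructs and 24 h dosing, RNA is reverse-transcribed, amplified, 6-FAM end-labelled and HpaI-digested before capillary analysis. Bidirectional curve fitting against DMSO.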

Assay [7] addresses Myc proto-oncogene protein (Homo sapiens) (UniProt P01106). Briefly: ATG_Myc_CIS: Attagene CIS-FACTORIAL HepG2 Assay for human Myelocytomatosis (Myc) Proto-Oncogene Transcription Factor (AID 2282990). As to conditions: HepG2, Attagene cis-reporter transcription factor activity; actives raise or lower the signal. An outline of the steps:
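HepG2 cells transiently transfected with multiple cis-promoter-driven reporter transcription units, so endogenous TF activity is read. After 24 h compound exposure, reporter mRNA was quantified by RT-PCR, 6-FAM labelling, HpaI digestion and capillary electrophoresis; bidirectional fit versus DMSO.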

A short description of assay [8]: ATG_NF_kB_CIS: Attagene CIS-FACTORIAL HepG2 Assay for human Nuclear Factor Kappa B (NF-kB) (AID 2282991). As to conditions: HepG2 Attagene cis-factorial NF-kB reporter mRNA; actives raise or lower the signal. An outline of the steps:
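HepG2 cells transiently transfected with multiplexed cis-element reporter units measuring endogenous transcription factor activity; reporter mRNA read 24 h after dosing by RT-PCR, fluorescent labelling, HpaI digestion and capillary electrophoresis. Bidirectional fit against DMSO baseline.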

The nature of assay [9]: ATG_NRF2_ARE_CIS: Attagene CIS-FACTORIAL HepG2 Assay for human Nuclear Factor Erythroid 2 Related Factor 2 (NFR2) response to Antioxidant Response Elements (ARE) (AID 2282992). As to conditions: HepG2 Attagene ARE/NRF2 reporter, transcription factor activity; actives raise or lower the signal. An outline of the steps: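 Readout: reporter mRNA quantified by RT-PCR plus FAM-labelled primer extension, HpaI digestion and capillary electrophoresis, 24 h after dosing transfected HepG2 cells. Gain or loss of signal is fitted bidirectionally against DMSO baseline.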

Assay [10] has as its target Cellular tumor antigen p53 (Homo sapiens) (UniProt P04637). Briefly: ATG_p53_CIS: Attagene CIS-FACTORIAL HepG2 Assay for human p53 Transcription Factor (AID 2282994). The following applies: HepG2 p53 cis-element reporter, Attagene mRNA; actives raise or lower the signal. An outline of the steps: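 Read-out: reporter mRNA by RT-PCR plus capillary electrophoresis with fluorescence detection. Human HepG2 liver cells carried transfected multi-reporter cis-element constructs, dosed 24 h. Gain or loss of signal fitted bidirectionally against DMSO control.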

The nature of assay [11]: BSK_3C_TissueFactor: BioMAP Diversity Plus: 3C Assay for Tissue Factor Biomarker Activity (AID 2282997). The following applies: BioMAP 3C HUVEC, tissue factor biomarker readout; actives raise or lower the signal. An outline of the steps: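 Tissue Factor measured by ELISA, 24 h after treatment of primary HUVEC in the BioMAP 3C setting.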
Assay [12] is described as follows: BSK_3C_uPAR: BioMAP Diversity Plus: 3C Assay for Urokinase-type plasminogen activator receptor (uPAR) Biomarker Activity (AID 2282998). As to conditions: BioMAP 3C HUVEC, uPAR biomarker ELISA; actives raise or lower the signal. An outline of the steps:
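Endothelial primary cells of human umbilical vein origin received test chemical; 24 h later uPAR was assayed by ELISA. Fitting was bidirectional, DMSO as negative control.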

Assay [13] can be described thus: BSK_3C_VCAM1: BioMAP Diversity Plus: 3C Assay for Vascular cell adhesion molecule 1 (VCAM1) Biomarker Activity (AID 2282999). As to conditions: BioMAP 3C HUVEC, VCAM1 ELISA, cytokine-stimulated; actives raise or lower the signal. An outline of the steps: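 Vascular primary endothelium (human umbilical vein) was exposed to chemicals and assayed 24 h later. VCAM-1 levels came from ELISA, with DMSO serving as baseline for bidirectional fitting.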
Background: In an ELISA, binding on a coated surface is turned into a signal by an enzyme label.

The target in assay [14] is Hepatocyte nuclear factor 4-alpha (Homo sapiens) (UniProt P41235). Nature of the assay: ATG_HNF4a_TRANS: Attagene TRANS-FACTORIAL HepG2 Assay for human Hepatocyte Nuclear Factor 4 alpha (HNF4a) (AID 2282982; active = hit-call score of the fitted dose curve at least 0.9, where 1 is the maximum). As to conditions: HepG2 HNF4a transactivation reporter, mRNA readout. An outline of the steps: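 Using HepG2 liver cells transfected with GAL4-UAS reporter units, chemical-induced mRNA increases were assessed after 24 hours. Fluorescent RT-PCR fragments were separated by capillary electrophoresis and compared with DMSO negative controls.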
Chain of Hepatocyte nuclear factor 4-alpha (Homo sapiens) (P41235 whole entry, looked up, the tested form may be a part): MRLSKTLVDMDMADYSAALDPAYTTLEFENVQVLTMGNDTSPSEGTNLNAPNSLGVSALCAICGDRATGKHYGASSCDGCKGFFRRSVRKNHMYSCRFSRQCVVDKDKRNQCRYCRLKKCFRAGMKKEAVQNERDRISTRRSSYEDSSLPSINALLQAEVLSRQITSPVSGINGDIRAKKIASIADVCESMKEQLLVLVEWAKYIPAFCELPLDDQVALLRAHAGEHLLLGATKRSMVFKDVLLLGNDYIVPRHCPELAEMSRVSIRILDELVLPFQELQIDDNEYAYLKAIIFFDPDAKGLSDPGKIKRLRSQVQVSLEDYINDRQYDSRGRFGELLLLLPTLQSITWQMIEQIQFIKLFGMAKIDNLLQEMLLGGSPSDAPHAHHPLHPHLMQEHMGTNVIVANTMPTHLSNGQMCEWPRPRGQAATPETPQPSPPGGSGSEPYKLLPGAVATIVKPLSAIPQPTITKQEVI

Assay [15] in a line: ATG_Oct_MLP_CIS: Attagene CIS-FACTORIAL HepG2 Assay for human Octamer-Binding Transcription Factor (Oct) (AID 2282993). As to conditions: HepG2 Attagene cis-factorial Oct reporter, mRNA; actives raise or lower the signal. An outline of the steps:
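Cells of the HepG2 line express promoter-controlled reporter sequences whose mRNA levels, after 24 h treatment, are measured by RT-PCR and capillary electrophoresis. Increases and decreases are scored relative to DMSO.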

Results filed as inconclusive are left out. The source made the active and inactive calls. Rule for the calls, unless noted: active = hit-call score of the fitted dose curve at least 0.9, where 1 is the maximum; inactive = score below 0.9.

Usually AC50 stands for the concentration giving half of the maximal activity seen.

Chain of Nuclear respiratory factor 1 (Homo sapiens) (Q16656 whole entry, looked up): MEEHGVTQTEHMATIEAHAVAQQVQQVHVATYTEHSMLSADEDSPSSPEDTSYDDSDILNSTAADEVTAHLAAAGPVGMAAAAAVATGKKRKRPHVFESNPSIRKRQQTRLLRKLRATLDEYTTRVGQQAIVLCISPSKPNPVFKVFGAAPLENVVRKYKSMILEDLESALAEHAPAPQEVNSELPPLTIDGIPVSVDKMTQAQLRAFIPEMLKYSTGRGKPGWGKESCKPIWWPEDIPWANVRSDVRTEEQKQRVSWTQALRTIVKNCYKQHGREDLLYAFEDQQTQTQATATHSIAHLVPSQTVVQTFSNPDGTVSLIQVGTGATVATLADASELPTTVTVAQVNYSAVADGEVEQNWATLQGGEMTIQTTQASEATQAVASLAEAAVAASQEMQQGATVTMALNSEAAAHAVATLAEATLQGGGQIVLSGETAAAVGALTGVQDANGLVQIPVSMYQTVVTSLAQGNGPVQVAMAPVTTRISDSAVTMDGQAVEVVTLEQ
Chain of Cellular tumor antigen p53 (Homo sapiens) (P04637 whole entry, looked up): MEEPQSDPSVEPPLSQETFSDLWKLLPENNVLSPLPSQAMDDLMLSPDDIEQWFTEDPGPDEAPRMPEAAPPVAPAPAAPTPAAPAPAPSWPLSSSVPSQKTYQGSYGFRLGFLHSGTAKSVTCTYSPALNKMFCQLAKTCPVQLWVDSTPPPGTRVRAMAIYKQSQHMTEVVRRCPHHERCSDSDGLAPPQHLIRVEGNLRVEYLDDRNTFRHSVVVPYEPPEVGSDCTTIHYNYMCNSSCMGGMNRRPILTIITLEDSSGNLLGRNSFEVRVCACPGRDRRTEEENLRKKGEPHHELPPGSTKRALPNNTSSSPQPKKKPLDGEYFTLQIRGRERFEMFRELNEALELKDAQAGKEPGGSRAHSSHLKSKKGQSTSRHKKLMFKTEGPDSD
Chain of Myc proto-oncogene protein (Homo sapiens) (P01106 whole entry, looked up): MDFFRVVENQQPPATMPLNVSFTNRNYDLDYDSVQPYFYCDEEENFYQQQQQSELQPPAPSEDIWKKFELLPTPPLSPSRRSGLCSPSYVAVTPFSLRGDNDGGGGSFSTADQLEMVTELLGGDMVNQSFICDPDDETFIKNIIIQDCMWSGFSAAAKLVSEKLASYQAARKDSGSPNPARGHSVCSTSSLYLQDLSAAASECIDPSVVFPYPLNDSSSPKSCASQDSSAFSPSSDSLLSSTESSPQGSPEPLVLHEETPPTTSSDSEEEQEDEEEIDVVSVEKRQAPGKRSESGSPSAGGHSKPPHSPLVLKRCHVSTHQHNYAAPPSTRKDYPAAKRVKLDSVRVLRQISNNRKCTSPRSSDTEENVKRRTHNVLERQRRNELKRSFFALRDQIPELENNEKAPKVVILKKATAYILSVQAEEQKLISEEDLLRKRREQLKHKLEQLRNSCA
Chain of Nuclear receptor subfamily 4 group A member 2 (Homo sapiens) (P43354 whole entry, looked up, the tested form may be a part): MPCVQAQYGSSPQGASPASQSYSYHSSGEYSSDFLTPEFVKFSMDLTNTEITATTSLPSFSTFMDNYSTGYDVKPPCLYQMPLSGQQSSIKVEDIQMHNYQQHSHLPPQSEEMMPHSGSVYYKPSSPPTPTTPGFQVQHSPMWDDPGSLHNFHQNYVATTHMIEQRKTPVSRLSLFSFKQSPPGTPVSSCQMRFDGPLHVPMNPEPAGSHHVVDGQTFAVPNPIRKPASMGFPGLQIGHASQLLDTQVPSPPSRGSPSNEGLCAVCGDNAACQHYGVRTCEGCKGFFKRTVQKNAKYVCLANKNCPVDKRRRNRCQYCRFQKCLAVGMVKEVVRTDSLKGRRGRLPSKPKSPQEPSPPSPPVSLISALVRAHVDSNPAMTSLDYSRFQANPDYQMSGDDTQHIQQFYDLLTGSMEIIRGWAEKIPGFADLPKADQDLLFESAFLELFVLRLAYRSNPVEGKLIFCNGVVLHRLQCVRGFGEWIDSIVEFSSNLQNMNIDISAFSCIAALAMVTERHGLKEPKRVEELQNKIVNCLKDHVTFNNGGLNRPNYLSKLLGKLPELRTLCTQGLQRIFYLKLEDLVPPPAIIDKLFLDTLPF

On to `CC(=O)CCC=C(C)CCC=C(C)C`, for which the result in assay [1], in [2], in [3], in assay [4], in assay [5] and in [6] was inactive. In addition, the compound was called inactive in assay [7], in assay [8], in assay [10], in assay [11] and in assay [12]. Moreover, the AC50 in assay [9] was 53 µM (active); in assay [13] it was 30.9 µM (active).
Take `CCCCCCCCCOS(=O)(=O)O`: the compound was classed as inactive in assay [14], in [4], in assay [5], in assay [6], in [7] and in assay [9]. For the same compound, the compound was called inactive in assay [10].
With `CCCC1CCC(=O)CC1`, the compound was called inactive in assay [1], in assay [2], in assay [3], in assay [4], in assay [5] and in assay [6]. Also, the compound was classed as inactive in assay [7].
With `CC/C=C\CCCCO`, the compound was classed as inactive in assay [14], in [2], in assay [3], in assay [4], in [5] and in assay [6]. The result in [7], in assay [8], in assay [9] and in [15] was inactive.
Take `CCCCCCCCCCCCOC(C)=O`: the compound was called inactive in [1], in assay [3], in assay [4], in assay [5], in assay [7] and in [8]. In assay [9], the compound was called inactive.
For the compound `C=CC(C)CCCC(C)(C)O` (stereo not drawn), the result in assay [1], in assay [4], in assay [5], in [6], in [8] and in assay [9] was inactive. The outcome in [15] and in [10] was inactive.
For `O=S(=O)(O)C(F)(F)C(F)(F)OC(F)(F)C(F)(F)F`, the result in [11], in assay [12] and in assay [13] was inactive.
For the compound `CCCCCCCCCCCCS`, the result in assay [5], in assay [6], in assay [7], in assay [8], in assay [15] and in assay [10] was inactive. Besides, the AC50 in assay [9] is 26.4 µM (active); in assay [11] it was 30.7 µM (active); in assay [12], 26.4 µM (active); in assay [13] it was 20 µM (active).
For `CC(=O)CC(C)(C)C1CCCCC1`, the call in [14], in assay [2], in assay [5], in assay [7], in assay [8] and in [9] was inactive. Besides, the result in assay [15] and in assay [10] was inactive.
`CCO[Si](CC)(OCC)OCC`: the compound was called inactive in assay [3], in assay [4], in [5], in assay [6], in assay [7] and in [8]. Besides, the call in assay [15] and in assay [10] was inactive. Besides, the concentration at half-maximal activity (AC50) in assay [9] was 19.8 µM (active).
On to `CCCCCCCC1CCCC1=O` (stereo not drawn), for which the compound was classed as inactive in assay [1], in assay [3], in assay [4], in assay [5], in assay [6] and in assay [7]. The outcome in assay [9] and in assay [15] was inactive. The figures for the half-maximal activity concentration (AC50) in [11], in assay [12] and in assay [13] were 33 µM (active), 34.5 µM (active) and 35.8 µM (active), respectively.
`C=CCOC(=O)/C=C\C(=O)OCC=C`: the compound was called inactive in assay [14], in assay [3], in assay [4], in assay [5], in [6] and in assay [7]. In addition, in [15], the result was inactive. Besides, the figures for the AC50 in assay [8], in assay [9] and in assay [10] were 15.8 µM (active), 6.75 µM (active) and 156 µM (active), respectively.

For the origin of these results see PubChem BioAssay (EPA / NIEHS).
